Sampled rows, rich in hits. Any-hit rate of the full collection: about 3.7%.
Rce1 inh: yeast Ras-converting enzyme inhibition; 290,000 tested, 0.27% active; Q03530; calls only; yeast membranes, quenched prenylated peptide cleavage fluorescence; AID 2563;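 active = fall in fluorescence gain of 50% or more versus controls, with final raw signal at or below 3038400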;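 note: plate controls were neutral control wells for no effect and wells lacking membranes for full effect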
Target sequence (Q03530 whole entry, looked up): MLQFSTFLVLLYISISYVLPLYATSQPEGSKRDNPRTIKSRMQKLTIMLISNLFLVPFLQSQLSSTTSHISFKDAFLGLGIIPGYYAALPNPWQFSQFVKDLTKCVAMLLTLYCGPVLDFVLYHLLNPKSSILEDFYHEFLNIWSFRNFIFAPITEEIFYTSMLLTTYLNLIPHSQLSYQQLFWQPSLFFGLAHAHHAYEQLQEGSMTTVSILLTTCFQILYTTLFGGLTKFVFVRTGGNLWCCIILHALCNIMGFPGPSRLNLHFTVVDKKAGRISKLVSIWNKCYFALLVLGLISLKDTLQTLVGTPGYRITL
PfHsp90 set2: inhibits growth of yeast expressing Plasmodium falciparum Hsp90 | S. cerevisiae expressing PfHsp90, BacTiter-Glo ATP, 48 h; yeast lacking PDR1 and PDR3 efflux regulators | inhibition, % at 9.4 µM | 310,000 tested, 0.32% active;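 active = every replicate shows inhibition above about 80%, whatever the replicate mean, limit read from the data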;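 note: 0% = DMSO neutral controls and 100% = 20 µM radicicol positive controls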
tim10-1 inh: tim10-1 yeast growth inhibition; S. cerevisiae tim10-1 ts strain growth, BacTiter-Glo, 24 h; inhibition, % at 20 µM; 330,000 tested, 2.2% active;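 active = inhibition of at least 40%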;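 note: mutant grown at 25 °C; 0% = DMSO wells with yeast and 100% = wells holding no yeast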
tim23-1 inh: inhibits growth of tim23-1 mutant yeast | S. cerevisiae tim23-1 growth, BacTiter-Glo luminescence, 24 h | inhibition, % at 20 µM | 330,000 tested, 1.3% active;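 active = growth inhibition of the mutant yeast at or above 50%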;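 note: temperature-sensitive mutant grown at 25 °C; plate controls were DMSO-treated mutant yeast for no effect and medium wells lacking yeast for full effect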
TIM10 inh: inhibits growth of TIM10 yeast strain. S. cerevisiae TIM10 strain growth, BacTiter-Glo luminescence, 24 h. inhibition, % at 10 µM. 330,000 tested, 1.4% active;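 active = inhibition of 40% or more at the single tested concentration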;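 note: wild-type TIM10 isogenic control strain grown at permissive 25 °C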
tim23-1 confirm: confirmation of tim23-1 mutant yeast growth inhibitors; 4,400 tested, 83% active; shares compounds with tim23-1 inh; inhibition, % at 20 µM; S. cerevisiae tim23-1 growth, BacTiter-Glo luminescence, 24 h;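 active = inhibition above about 39% in either of two replicate wells at 20 µM, limit read from the data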;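 note: temperature-sensitive tim23-1 mutant grown at 25 °C; 0% = DMSO wells with yeast and 100% = medium wells without yeast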
An asterisk follows results filed as active; i = inactive; / = not tested or not shown.

SMILES	Rce1 inh	PfHsp90 set2	tim10-1 inh	tim23-1 inh	TIM10 inh	tim23-1 confirm
CC(=O)c1cccc(NC(=O)C2CCCCC2)c1	i	8	22	18	7	/
CCc1ccc(NC(=O)c2ccc3nc(N)sc3c2)cc1	i	-35	7	54*	-19	31
Cc1ccccc1C(=O)Oc1ccc(Sc2ccc(O)cc2)cc1	i	/	22	57*	26	-14
Cc1ccc(-c2nnc(NC3CCCC3)s2)cc1	i	-23	17	53*	15	42*
CC(C)Cc1nc2oc3c(NCc4cccnc4)ncnc3c2c2c1CCC2	i	16	23	-13	-4	/
CCOC(=O)Nc1nc(C)c(C(=O)c2ccc(Cl)cc2)s1	i	-5	9	-2	13	/
CC(/C=N/NC(=O)c1cccs1)=C\c1ccccc1	i	21	-16	53*	8	48*
COC(=O)c1sccc1NC(=S)NCc1ccc(Cl)cc1	i	19	27	62*	39	53*
O=c1cc(CO)oc(CN2CCN(CCO)CC2)c1O	i	2	1	95*	2	19
CN(C)c1nc(N)c([N+](=O)[O-])c(N2CCCCCC2)n1	i	-19	33	54*	9	39*
Cc1cccc(S(=O)(=O)Nc2nc3ccccc3nc2OC(C)C)c1	i	6	28	53*	39	49*
CCn1cc(S(=O)(=O)c2ccc(C)cc2)c(=O)c2cc(OC)ccc21	i	-14	-15	-1	1	/
COc1ccc(Cc2nnc(SCC(=O)Nc3ccc(N4CCOCC4)cc3)o2)cc1	i	12	-16	9	2	/
O=C(Nc1cccc([N+](=O)[O-])c1)c1cccc(C(=O)Nc2cccc([N+](=O)[O-])c2)c1	i	-5	-31	-10	21	/
Cc1ccc(/C=C2\C(=O)ON=C2c2ccccc2)o1	i	32	27	53*	7	53*
COc1ccc(N=C(C)C2=C(O)COC2=O)cc1	i	28	-11	96*	-15	5
COc1ccccc1Nc1ccc([N+](=O)[O-])cc1N	i	-6	36	55*	27	41*
O=C(COc1cccnc1[N+](=O)[O-])c1ccc(Cl)s1	i	12	6	0	-2	/
CCOC(=O)C1=CN(Cc2cccc(F)c2)S(=O)(=O)N(C)C1c1cccc(OC)c1 (stereo not given)	/	-6	22	52*	6	32
Nc1cc([N+](=O)[O-])cc2oc(-c3ccccc3)cc12	i	-10	27	54*	7	45*
O=C(Nc1ccc(Nc2ccccc2)cc1)c1ccccc1	/	/	-38	56*	6	60*
O=S1(=O)c2ccccc2N=NN1Cc1ccc(Cl)c(Cl)c1	i	/	28	-3	14	/
COc1ccc(N2CCN(C(CNC(=O)C(=O)NC3CCCC3)c3ccco3)CC2)cc1 (stereo not given)	i	/	-11	7	-3	/
O=C(NC(=S)Nc1ccc2c(c1)OCCO2)c1ccccc1	i	/	23	54*	33	44*
O=C(NC(=S)NC(=O)c1ccccc1F)c1ccccc1F	i	2	5	54*	25	48*
SMILES	Rce1 inh	PfHsp90 set2	tim10-1 inh	tim23-1 inh	TIM10 inh	tim23-1 confirm
C=CCN1CCc2c(cc(O)c(O)c2Br)[C@@H](c2ccccc2)C1	i	-6	21	12	12	/
N#C/C(=C\c1ccc(O)c([N+](=O)[O-])c1)c1nc2ccccc2s1	i	-23	/	/	/	/
O=C(Nc1ccccc1-c1nnn(CC(=O)N2CCCc3ccccc32)n1)c1ccc(Cl)cc1	i	16	24	56*	27	26
COc1ccc(CCNC(=S)Nc2cccc(C)c2C)cc1	i	/	31	50*	23	28
Cc1ccc(COc2ccsc2-c2n[nH]c(=S)n2C)cc1	i	13	40	29	30	/
Oc1ccc2ccccc2c1/C=N/c1nccs1	i	/	25	57*	26	60*
OC[C@@H]1[C@@H](c2ccccc2)C(c2cccc(Cl)c2)=NN1c1ccccc1	/	2	26	52*	5	47*
COc1cccc(C(=O)C(C#N)=C(SC)SC)c1	i	-1	14	60*	38	77*
Cc1ccc(NC(=O)CN(C)C(=O)/C=C/c2ccc3c(c2)OCO3)cc1	/	-4	-9	21	-3	/
COc1ccc(Cc2nnc(SCC(=O)NC3(C#N)CCCCC3)n2N)cc1	i	23	22	3	-2	/
CCOC(=O)c1c(CN(C)C)n(C)c2c(O)c(N=NC(N)=O)c3ccc(Br)cc3c12	i	24	30	54*	28	37
CCC(C(=O)OCC(=O)Nc1cccc(C(C)=O)c1)c1ccccc1 (stereo not given)	/	-5	17	-7	31	/
CCn1c(/C=N/c2nc3ccccc3n2C)nc2ccccc21	i	5	31	56*	18	42*
Cc1nc(-c2ccc(NC(=O)c3ccccc3)cc2)cs1	i	49	-2	54*	22	53*
Oc1ccc(N=C/C=C/c2ccc(Br)cc2)cc1-c1nc2ccccc2s1	i	/	23	64*	30	44*
CSc1ncccc1C(=O)OCC(=O)NCCc1ccccc1	/	-14	-1	12	-4	/
Cc1ccc2nc(/C(C#N)=C\c3ccc(N4CCOCC4)o3)[nH]c2c1	i	5	-11	23	15	/
CCn1c(O)c(C=NC2CCCC(C)C2C)sc1=S (stereo not given)	i	-35	35	51*	23	53*
CC(C)(C)C(=O)Nc1nc(-c2ccc3c(c2)OCO3)cs1	i	-5	30	55*	31	50*
CCN(CC)c1ccc2c(C)c(-c3ccc(N)cc3)c(=O)oc2c1	i	-6	24	55*	38	67*
CCOC(=O)c1cccc2c(=O)c(C(=O)c3ccc(Cl)cc3)c(C(=O)OC)[nH]c12	i	5	-3	8	-3	/
O=S(=O)(NCc1csc(-c2ccccc2)n1)c1ccc(Cl)s1	i	-19	31	53*	19	45*
CCOc1cccc(CN2CCC(Oc3ccc(C(=O)NCc4ccccn4)cc3)CC2)c1	i	16	16	16	-3	/
Cc1csc2c(N3CCN(C(=S)Nc4ccc(C(F)(F)F)cc4)CC3)ncnc12	i	-5	25	55*	26	46*
COc1cccc(-c2c(C#N)c(N)nc3c2c(C)nn3-c2ccccc2)c1O	i	-3	17	51*	10	27
CC1CCCCC1NC(=S)NC(=O)c1sc2ccccc2c1Cl (stereo not given)	i	-42	5	6	1	/
